Reference: PubChem BioAssay
Activity calls are given as the source filed them. Unless noted, no rule for the calls is given here.

Key:
[1] = resazurin metabolic signal in HepG2 cells – cell-based, resazurin fluorescence, 24 h, PK04 Diversity Set, profiling panel (AID 1172); conditions: HepG2 viability, higher = more signal; also: test concentration not given here
[2] = budding yeast growth changes without added modifier – OD600, strain BY4716, 24 h, basal condition, primary screen (AID 1173); conditions: S. cerevisiae BY4716 growth, OD600, 24 h; higher = more signal, called active from +8 up or from −8 down
[3] = viability profiling in MM1S myeloma cells – cell-based, resazurin fluorescence, basal, 24 h, PK04 Diversity Set, profiling panel (AID 1174); conditions: higher = more signal, called active from +8 up or from −8 down;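 also: MM1S multiple myeloma cell line; test concentration not given here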
[4] = biological target: Dihydroorotate dehydrogenase (quinone), mitochondrial (Plasmodium falciparum (isolate 3D7)) (UniProt Q08210); experiment: inhibition of P. falciparum DHODH – biochemical, C-terminal His tag, absorbance 600 nm, primary screen (AID 1175); conditions: PfDHODH enzyme, DCIP absorbance 600 nm; higher = more signal, called active from +8 up or from −8 down;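 also: recombinant parasite enzyme with a five histidine tag at its C terminus; test concentration not given here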
[5] = inhibition of PAO1 biofilm formation – strain PAO1, LB-PBS medium, absorbance 600 nm, primary screen (AID 1176); also: test concentration not given here; conditions: P. aeruginosa PAO1 growth/biofilm, A600, 12 h; higher = more signal
[6] = growth modulation of vineyard yeast isolate – strain RM11-1a, OD600, basal, 24 h, primary screen (AID 1177);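 also: cultures grown under basal conditions with no added stressor; test concentration not given here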; conditions: S. cerevisiae RM11-1a growth, OD600, 24 h; higher = more signal, called active from +8 up or from −8 down
[7] = growth of efflux-deficient E. coli DRC39 – strain DRC39, OD650, 24 h, E. coli filamentation inducers, primary screen (AID 1178);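 also: growth measured as culture turbidity by optical density at 650 nm; test concentration not given here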; conditions: E. coli DRC39 acrAB, higher = more signal, called active from +8 up or from −8 down
[8] = growth of efflux-deficient E. coli DRC39 – strain DRC39, OD650, 48 h, E. coli filamentation inducers, primary screen (AID 1179);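 also: screen aims at cell division blockers that make cells filament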; conditions: E. coli DRC39 delta-acrAB growth, higher = more signal, called active from +8 up or from −8 down
[9] = viability profiling in RPMI8226 myeloma cells – cell-based, resazurin fluorescence, basal, 24 h, PK04 Diversity Set, profiling panel (AID 1180); conditions: higher = more signal;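 also: RPMI8826 multiple myeloma cell line at 5000 cells per well; test concentration not given here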
[10] = biological target: E3 ubiquitin-protein ligase XIAP (Homo sapiens) (UniProt P98170); experiment: small molecules binding XIAP protein – biophysical, small-molecule microarray, fluorescence 635 nm, primary screen (AID 1181); conditions: higher = more signal;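 also: score merges 667 nm emission and signal to noise over triplicate slides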
Chain of E3 ubiquitin-protein ligase XIAP (Homo sapiens) (P98170 whole entry, looked up): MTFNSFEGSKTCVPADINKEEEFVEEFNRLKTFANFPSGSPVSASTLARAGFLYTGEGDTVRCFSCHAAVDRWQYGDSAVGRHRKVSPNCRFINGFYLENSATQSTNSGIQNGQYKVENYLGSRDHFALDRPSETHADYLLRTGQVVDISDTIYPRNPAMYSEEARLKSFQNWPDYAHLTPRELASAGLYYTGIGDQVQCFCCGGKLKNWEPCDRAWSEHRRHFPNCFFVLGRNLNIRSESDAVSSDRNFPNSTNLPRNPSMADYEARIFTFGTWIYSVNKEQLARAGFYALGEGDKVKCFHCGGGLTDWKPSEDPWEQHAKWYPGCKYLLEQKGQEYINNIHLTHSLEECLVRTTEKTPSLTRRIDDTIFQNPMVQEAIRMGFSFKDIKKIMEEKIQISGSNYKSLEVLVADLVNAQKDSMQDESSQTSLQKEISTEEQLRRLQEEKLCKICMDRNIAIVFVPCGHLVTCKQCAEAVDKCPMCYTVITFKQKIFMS

Chain of Dihydroorotate dehydrogenase (quinone), mitochondrial (Plasmodium falciparum (isolate 3D7)) (Q08210 whole entry, looked up): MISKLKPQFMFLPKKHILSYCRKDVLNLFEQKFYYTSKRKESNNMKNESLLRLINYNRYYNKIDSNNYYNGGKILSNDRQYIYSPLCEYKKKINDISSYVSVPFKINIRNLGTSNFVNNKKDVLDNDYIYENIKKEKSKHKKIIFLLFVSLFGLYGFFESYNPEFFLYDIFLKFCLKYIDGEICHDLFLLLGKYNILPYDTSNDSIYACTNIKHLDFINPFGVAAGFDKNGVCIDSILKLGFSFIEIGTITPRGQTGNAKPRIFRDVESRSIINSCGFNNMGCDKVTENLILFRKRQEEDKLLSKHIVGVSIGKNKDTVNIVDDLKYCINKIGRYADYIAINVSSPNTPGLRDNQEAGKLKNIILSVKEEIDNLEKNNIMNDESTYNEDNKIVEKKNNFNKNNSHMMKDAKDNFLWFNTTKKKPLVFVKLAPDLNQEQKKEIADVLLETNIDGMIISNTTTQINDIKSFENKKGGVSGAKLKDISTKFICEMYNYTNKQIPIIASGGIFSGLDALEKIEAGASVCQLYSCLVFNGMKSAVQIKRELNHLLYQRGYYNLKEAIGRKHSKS

Row | Structure (SMILES) | z-score [1] | z-score [2] | z-score [3] | composite z-score [4] | z-score [5] | z-score [6] | z-score [7] | z-score [8] | z-score [9] | composite z-score [10]
1 | O=C(NCc1ccccc1)[C@@H]1c2ccccc2C(=O)N(C2Cc3ccccc3C2)[C@H]1c1ccc(CO)cc1 | -0.786 | 0.848 (inactive) | -0.139 (inactive) | 0.211 (inactive) | 0.581 (inactive) | 0.644 (inactive) | 0.0426 (inactive) | -0.15 (inactive) | 0.12 | -0.133
2 | CCOC(=O)C1=CC[C@H]2C(=O)N(c3ccccc3)C(=O)[C@@H]12 | 0.119 | 0.206 (inactive) | -0.811 (inactive) | 0.494 (inactive) | -0.417 (inactive) | -0.337 (inactive) | -0.809 (inactive) | -1.17 (inactive) | -0.0357 | 0.154
3 | O[C@@H](Cc1ccccc1)[C@@H](/C=C/C1CC1)NCc1cccc(Cl)c1 | -0.891 | -9.37 (active) | -1.22 (inactive) | -0.316 (inactive) | -0.344 (inactive) | -1.15 (inactive) | 0.451 (inactive) | -0.957 (inactive) | -1.18 | -0.175
4 | COc1ccc([Si](C)(C)[C@H]2[C@H](CC(=O)N3CCC[C@H]3CO)O[C@@]3(C(=O)N(Cc4cccc(N5CCOC5=O)c4)c4ccccc43)[C@@H]2C)cc1 | 0.22 | -0.338 (inactive) | -0.133 (inactive) | -3.32 (inactive) | -0.249 (inactive) | 0.177 (inactive) | 0.181 (inactive) | -0.109 (inactive) | -0.699 | -0.0839
5 | O=C(CS)NCCCCCNC(=O)[C@H]1C[C@H]2C(=O)NCC(=O)N2[C@H]1c1ccc(O)cc1 | 1.33 | -0.208 (inactive) | 1.5 (inactive) | -0.522 (inactive) | -0.832 (inactive) | -1.3 (inactive) | 0.268 (inactive) | 0.0249 (inactive) | 1.21 | 0.0621
6 | CO[C@H]1O[C@H](CO)[C@@H](OC(=O)Nc2ccccc2)[C@@H]2OC(=O)[C@@H](Cc3ccc4ccccc4c3)C/C=C/C[C@H](Cc3ccc4ccccc4c3)C(=O)O[C@@H]12 | -1.72 | -0.456 (inactive) | -0.588 (inactive) | -2.21 (inactive) | 0.509 (inactive) | -0.474 (inactive) | 1.13 (inactive) | 1.09 (inactive) | -1.15 | 1.54
7 | O=C1O[C@H](c2ccccc2)[C@H](c2ccccc2)N2[C@H]1[C@@H](C(=O)N1CCN(c3ncccn3)CC1)[C@]1(C(=O)Nc3ccc(C#CC4=CCCCC4)cc31)[C@H]2c1ccccc1OCCO | -0.476 | 1.4 (inactive) | -1.49 (inactive) | -0.0965 (inactive) | 1.78 (inactive) | 1.29 (inactive) | -0.873 (inactive) | -1.05 (inactive) | -1.77 | 0.0547
8 | O=C1OCC=C[C@H]2OC34C=CCN(Cn5nnc6ccccc65)C(=O)[C@H]3N(CCCCCO)C(=O)[C@@H]4[C@@H]12 (stereo not given in full) | 0.0883 | 0.21 (inactive) | -0.0233 (inactive) | -1.24 (inactive) | 0.193 (inactive) | -0.273 (inactive) | -0.293 (inactive) | -0.571 (inactive) | -0.0297 | 0.515
9 | C[N+](C)(C)CCCC[C@@H]1NC(=O)[C@H]2C[C@@H](C(=O)NCCCCCCNC(=O)CS)[C@@H](c3ccc(O)cc3)N2C1=O | -0.935 | 0.123 (inactive) | -0.476 (inactive) | 0.0966 (inactive) | -0.0059 (inactive) | -0.0807 (inactive) | 0.0109 (inactive) | -0.643 (inactive) | -0.862 | -0.0272
10 | CC(=CC1CCCCC1)[C@@H](NC(=O)c1cccnc1)c1ccc(-c2ccccc2)cc1 | 0.41 | 2.33 (inactive) | 0.382 (inactive) | -0.22 (inactive) | 1.93 (inactive) | 2.69 (inactive) | -0.906 (inactive) | -0.871 (inactive) | -1.22 | -0.0095
11 | COc1ccc([Si](C)(C)[C@@H]2[C@@H](CCn3cc(CCO)nn3)O[C@]3(C(=O)N(Cc4cccc(N5C(=O)c6cccc7cccc5c67)c4)c4ccccc43)[C@H]2C)cc1 | -3.66 | 0.348 (inactive) | -6.83 (inactive) | 0.0598 (inactive) | -0.459 (inactive) | 1.69 (inactive) | -0.162 (inactive) | -0.831 (inactive) | -6.09 | -0.0999
12 | COC(=O)[C@H](Cc1ccccc1)N[C@H](/C=C/C1CC1)[C@@H](O)Cc1ccccc1 | 1 | -4.55 (inactive) | 1.2 (inactive) | 1.14 (inactive) | -0.708 (inactive) | -1.44 (inactive) | 1.58 (inactive) | 0.398 (inactive) | 0.663 | -0.195
13 | CCCCN1CC=CC23O[C@@H]4/C=C\CCCOC(=O)C4[C@H]2C(=O)N(CCCO)[C@@H]3C1=O (stereo not given in full) | 0.426 | 0.129 (inactive) | 0.31 (inactive) | 0.119 (inactive) | 0.55 (inactive) | -1.39 (inactive) | -0.0564 (inactive) | -0.314 (inactive) | 0.309 | -0.31
14 | CCCC=C(CCC)[C@@H](NC(=O)OCC(C)C)c1ccccc1 | -0.624 | 1.08 (inactive) | -0.863 (inactive) | -4.03 (inactive) | 2.77 (inactive) | 0.396 (inactive) | -0.526 (inactive) | -1.64 (inactive) | 0.0342 | -0.0852
15 | C=CCC(OC(C)=O)[C@@H]1[C@@H](N(Cc2ccc(-c3cccc(C(F)(F)F)c3)o2)C(=O)c2cccc3ccccc23)c2cc(OCCCO)ccc2N1C(=O)Cc1ccc2ccccc2c1 (stereo not given in full) | -0.496 | -0.721 (inactive) | -0.291 (inactive) | 0.22 (inactive) | -0.935 (inactive) | -0.0974 (inactive) | 0.525 (inactive) | 0.235 (inactive) | -0.638 | -0.242
16 | CC(C)CNC(=O)[C@@]1(Cc2ccccc2I)c2ccccc2C(=O)N(Cc2ccccc2C(F)(F)F)[C@H]1c1ccc(CO)cc1 | -0.165 | 0.428 (inactive) | -0.0663 (inactive) | 0.366 (inactive) | -0.0528 (inactive) | 0.0567 (inactive) | -0.188 (inactive) | 0.588 (inactive) | -0.0359 | -0.271
17 | O=c1cccc(-c2ccccc2Cl)o1 | -0.611 | -2.25 (inactive) | -0.111 (inactive) | -0.316 (inactive) | -0.0043 (inactive) | -0.234 (inactive) | -0.366 (inactive) | -0.608 (inactive) | -0.698 | -0.0999
18 | COCCOC(=O)N1C(=O)[C@@]2(c3ccccc31)[C@H](C(=O)N1CCc3cc(OC)c(OC)cc3C1)[C@H]1C(=O)O[C@H](c3ccccc3)[C@H](c3ccccc3)N1[C@@H]2c1ccc(O)cc1 | 0.349 | 0.296 (inactive) | 0.173 (inactive) | -0.974 (inactive) | 2.16 (inactive) | 1.13 (inactive) | -0.157 (inactive) | 0.549 (inactive) | -0.111 | 0.116
19 | CCCCC(=C=CC[C@@H](O)c1cccc(OCCO)c1)C[C@@H](O)c1ccccn1 | 0.599 | -1.56 (inactive) | 0.0382 (inactive) | -1.42 (inactive) | 0.968 (inactive) | 0.129 (inactive) | 0.584 (inactive) | 0.493 (inactive) | 0.695 | -0.102
20 | CC(C)[C@@H](C(=O)O)n1cc(C2(O)CCCCC2)nn1 | 0.853 | -1.45 (inactive) | 0.979 (inactive) | -0.549 (inactive) | 0.313 (inactive) | -0.513 (inactive) | 0.738 (inactive) | -0.195 (inactive) | 0.354 | 0.0077
21 | COc1ccccc1CN1C(=O)c2ccccc2[C@@]2(Cc3ccccc3N(CCCN(C)C)C2=O)[C@@H]1c1ccc(CO)cc1 | -0.434 | 0.259 (inactive) | 1.17 (inactive) | -19.5 (active) | 0.282 (inactive) | -0.746 (inactive) | 1.28 (inactive) | 0.468 (inactive) | 0.723 | -0.113
22 | COCCCNC(=O)[C@@]1(Cc2ccccc2CN=[N+]=[N-])N=C(c2ccc(OCCCO)cc2)O[C@H]1c1ccccc1CN=[N+]=[N-] | 0.122 | -1.03 (inactive) | -1.92 (inactive) | 1.06 (inactive) | 0.218 (inactive) | -0.016 (inactive) | 2.15 (inactive) | 0.707 (inactive) | -4.14 | 0.244
23 | CCCCC(=C=CC[C@@H](O)c1ccc(CO)o1)CCO | 1.15 | -0.205 (inactive) | -0.438 (inactive) | -0.594 (inactive) | 0.838 (inactive) | 0.175 (inactive) | 1.54 (inactive) | 1.12 (inactive) | 1.22 | 0.128
24 | COc1ccc([Si](C)(C)[C@H]2[C@H](CCn3cc([C@H](O)c4ccccc4)nn3)O[C@@]3(C(=O)N(C)c4ccccc43)[C@@H]2C)cc1 | 0.894 | 0.0785 (inactive) | -0.722 (inactive) | -0.778 (inactive) | 0.92 (inactive) | 1.01 (inactive) | 0.445 (inactive) | 0.416 (inactive) | -0.568 | 0.393
